Test results taken from the supplement of paper PMC11732987, “Enantioselective OTUD7B fragment discovery through chemoproteomics screening and high-throughput optimisation” (Communications Chemistry, 2025).

What was measured:
Experiment in all cases: log2 ratio of Biotin-Ahx-Ub-VS probe labelling (fragment/DMSO); higher = less target engagement (more negative = stronger competition), active = hit call of the paper (q ≤ 0.05, log2 ratio ≤ -1)
Details in all cases: compound concentration: 200 uM; treatment time: 3 h
[1] = molecular target: USP34 (UniProt Q70CQ2)
USP34, sequence (Q70CQ2 whole entry, the tested form may be a part): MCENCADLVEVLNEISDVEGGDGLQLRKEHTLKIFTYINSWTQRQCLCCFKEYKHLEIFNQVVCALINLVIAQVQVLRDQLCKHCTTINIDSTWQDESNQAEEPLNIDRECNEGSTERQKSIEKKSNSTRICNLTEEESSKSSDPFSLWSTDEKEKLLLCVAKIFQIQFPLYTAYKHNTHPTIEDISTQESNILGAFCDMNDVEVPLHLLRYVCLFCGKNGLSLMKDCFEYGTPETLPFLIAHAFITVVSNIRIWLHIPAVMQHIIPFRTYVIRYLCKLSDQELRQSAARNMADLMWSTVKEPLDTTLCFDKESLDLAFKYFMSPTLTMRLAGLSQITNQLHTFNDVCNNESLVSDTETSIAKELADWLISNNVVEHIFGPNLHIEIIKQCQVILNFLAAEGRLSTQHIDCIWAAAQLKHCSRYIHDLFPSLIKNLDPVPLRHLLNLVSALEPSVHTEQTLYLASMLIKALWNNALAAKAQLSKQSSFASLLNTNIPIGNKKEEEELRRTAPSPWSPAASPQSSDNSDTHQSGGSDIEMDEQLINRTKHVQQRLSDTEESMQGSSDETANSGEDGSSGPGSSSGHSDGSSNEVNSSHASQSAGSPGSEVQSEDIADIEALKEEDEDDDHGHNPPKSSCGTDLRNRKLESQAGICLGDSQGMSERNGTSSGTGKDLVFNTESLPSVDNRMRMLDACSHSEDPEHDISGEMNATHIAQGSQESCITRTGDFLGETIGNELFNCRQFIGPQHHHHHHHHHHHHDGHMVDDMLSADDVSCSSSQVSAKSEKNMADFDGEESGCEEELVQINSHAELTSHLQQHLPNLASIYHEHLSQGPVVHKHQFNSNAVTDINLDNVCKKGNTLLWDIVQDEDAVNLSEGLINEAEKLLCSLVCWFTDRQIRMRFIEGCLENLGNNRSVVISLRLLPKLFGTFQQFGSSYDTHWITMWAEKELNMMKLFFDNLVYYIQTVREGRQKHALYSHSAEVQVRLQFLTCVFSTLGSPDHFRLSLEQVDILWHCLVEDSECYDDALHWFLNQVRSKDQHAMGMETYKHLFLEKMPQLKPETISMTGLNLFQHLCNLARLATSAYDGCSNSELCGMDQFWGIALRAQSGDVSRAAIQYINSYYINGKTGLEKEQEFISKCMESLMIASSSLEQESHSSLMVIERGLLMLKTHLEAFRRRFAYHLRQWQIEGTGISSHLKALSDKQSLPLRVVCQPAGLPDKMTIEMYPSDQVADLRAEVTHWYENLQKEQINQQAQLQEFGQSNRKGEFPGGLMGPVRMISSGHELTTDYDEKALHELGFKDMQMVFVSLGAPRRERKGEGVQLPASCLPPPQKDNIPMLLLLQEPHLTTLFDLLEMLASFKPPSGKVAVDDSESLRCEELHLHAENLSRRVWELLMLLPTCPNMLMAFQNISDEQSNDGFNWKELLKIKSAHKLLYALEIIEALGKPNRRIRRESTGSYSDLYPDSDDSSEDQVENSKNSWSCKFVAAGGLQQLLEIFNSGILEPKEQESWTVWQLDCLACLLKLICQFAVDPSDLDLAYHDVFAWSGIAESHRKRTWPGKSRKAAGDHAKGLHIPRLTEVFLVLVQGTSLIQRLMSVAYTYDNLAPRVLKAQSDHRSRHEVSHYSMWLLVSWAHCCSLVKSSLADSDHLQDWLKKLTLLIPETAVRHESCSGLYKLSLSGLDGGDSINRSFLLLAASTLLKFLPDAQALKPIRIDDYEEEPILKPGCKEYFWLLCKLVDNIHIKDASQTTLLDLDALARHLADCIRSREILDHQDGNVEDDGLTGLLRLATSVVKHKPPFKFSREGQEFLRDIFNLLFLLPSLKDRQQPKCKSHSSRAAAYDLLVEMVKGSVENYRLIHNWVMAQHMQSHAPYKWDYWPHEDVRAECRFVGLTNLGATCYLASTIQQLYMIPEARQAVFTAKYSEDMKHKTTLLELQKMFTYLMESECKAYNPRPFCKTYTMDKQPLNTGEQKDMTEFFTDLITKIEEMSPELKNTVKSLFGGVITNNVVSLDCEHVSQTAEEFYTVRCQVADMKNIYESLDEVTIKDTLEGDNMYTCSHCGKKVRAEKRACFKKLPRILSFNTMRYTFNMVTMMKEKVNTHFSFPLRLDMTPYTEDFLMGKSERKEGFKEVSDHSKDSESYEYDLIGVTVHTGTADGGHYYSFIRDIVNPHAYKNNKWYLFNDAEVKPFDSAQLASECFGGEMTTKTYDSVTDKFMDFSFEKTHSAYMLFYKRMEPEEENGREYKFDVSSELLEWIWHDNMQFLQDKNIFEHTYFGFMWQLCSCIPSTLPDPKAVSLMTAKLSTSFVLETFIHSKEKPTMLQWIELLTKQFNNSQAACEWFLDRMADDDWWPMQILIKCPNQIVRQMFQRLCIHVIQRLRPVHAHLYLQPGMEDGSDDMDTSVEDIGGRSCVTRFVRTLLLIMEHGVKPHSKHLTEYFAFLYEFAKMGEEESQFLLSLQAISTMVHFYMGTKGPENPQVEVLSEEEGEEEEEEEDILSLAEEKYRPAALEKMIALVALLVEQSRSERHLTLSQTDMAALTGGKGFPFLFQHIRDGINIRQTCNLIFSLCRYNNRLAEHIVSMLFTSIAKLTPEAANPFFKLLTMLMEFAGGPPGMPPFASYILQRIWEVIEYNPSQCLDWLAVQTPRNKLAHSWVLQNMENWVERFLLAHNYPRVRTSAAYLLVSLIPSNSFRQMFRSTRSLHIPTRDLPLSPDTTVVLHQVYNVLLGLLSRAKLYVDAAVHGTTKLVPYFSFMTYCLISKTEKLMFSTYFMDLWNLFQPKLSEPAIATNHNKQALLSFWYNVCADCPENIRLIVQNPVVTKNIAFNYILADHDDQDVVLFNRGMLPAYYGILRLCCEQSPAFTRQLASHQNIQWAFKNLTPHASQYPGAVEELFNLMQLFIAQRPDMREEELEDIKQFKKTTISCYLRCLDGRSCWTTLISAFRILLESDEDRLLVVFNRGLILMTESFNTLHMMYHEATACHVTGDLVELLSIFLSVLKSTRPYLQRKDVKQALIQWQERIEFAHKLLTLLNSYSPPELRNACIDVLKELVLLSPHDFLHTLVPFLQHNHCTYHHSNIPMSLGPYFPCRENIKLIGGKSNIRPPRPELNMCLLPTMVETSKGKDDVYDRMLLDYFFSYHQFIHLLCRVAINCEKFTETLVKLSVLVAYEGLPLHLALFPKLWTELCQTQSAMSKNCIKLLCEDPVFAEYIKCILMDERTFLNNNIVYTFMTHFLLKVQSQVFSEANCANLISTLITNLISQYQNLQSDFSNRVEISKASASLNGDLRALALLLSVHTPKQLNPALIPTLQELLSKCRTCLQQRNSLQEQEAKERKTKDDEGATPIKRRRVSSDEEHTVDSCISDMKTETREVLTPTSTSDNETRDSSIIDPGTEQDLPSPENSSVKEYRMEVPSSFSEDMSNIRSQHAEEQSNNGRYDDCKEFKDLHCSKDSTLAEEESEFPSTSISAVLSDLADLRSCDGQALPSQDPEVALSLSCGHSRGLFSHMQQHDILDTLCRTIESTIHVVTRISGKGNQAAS
Summary of the method: (§1)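 In triplicate, 495 µg of HEK293T lysate per sample was incubated with fragment at 200 µM or vehicle for 3 h. Biotin-Ahx-Ub-VS was then added to 0.5 µM final for 1 h, and labelled DUBs were captured with NeutrAvidin, digested with LysC and trypsin, and measured by diaPASEF LC-MS/MS. Data are average log2 fragment/vehicle ratios by unpaired t-test from global-median-normalised Spectronaut label-free quantities, restricted to proteins with ≥2 unique peptides.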

[2] = molecular target: T1, USP36 (UniProt Q9P275)
T1 sequence (whole entry): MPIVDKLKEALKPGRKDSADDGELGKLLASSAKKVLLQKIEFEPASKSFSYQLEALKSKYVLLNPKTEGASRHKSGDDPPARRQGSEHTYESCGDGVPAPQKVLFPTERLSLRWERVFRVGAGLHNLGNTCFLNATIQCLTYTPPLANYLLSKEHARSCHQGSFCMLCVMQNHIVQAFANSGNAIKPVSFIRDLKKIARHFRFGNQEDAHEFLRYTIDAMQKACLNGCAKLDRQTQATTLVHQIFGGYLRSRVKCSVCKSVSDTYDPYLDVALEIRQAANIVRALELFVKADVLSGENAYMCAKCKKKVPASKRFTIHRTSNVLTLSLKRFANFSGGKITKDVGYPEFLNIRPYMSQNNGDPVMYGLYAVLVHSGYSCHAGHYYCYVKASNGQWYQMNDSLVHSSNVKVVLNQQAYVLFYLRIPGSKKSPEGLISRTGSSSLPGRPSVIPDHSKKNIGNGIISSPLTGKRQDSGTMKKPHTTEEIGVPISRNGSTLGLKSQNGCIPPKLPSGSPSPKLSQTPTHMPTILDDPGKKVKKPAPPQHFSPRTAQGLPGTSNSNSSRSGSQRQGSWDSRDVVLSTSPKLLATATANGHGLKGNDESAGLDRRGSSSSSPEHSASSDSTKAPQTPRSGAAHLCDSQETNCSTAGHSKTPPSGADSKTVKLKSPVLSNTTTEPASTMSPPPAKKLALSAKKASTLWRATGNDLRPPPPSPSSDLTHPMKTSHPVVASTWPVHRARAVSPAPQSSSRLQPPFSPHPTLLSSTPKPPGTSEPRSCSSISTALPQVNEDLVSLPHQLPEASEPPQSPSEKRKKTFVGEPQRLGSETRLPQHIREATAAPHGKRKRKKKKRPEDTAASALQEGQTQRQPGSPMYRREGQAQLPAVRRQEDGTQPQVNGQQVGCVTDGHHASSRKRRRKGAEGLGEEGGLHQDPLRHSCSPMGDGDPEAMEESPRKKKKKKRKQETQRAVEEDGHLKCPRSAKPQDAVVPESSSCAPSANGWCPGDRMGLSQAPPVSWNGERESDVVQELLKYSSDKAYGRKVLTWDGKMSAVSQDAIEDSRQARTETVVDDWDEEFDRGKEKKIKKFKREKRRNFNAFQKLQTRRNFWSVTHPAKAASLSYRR
Summary of the method: as §1

[3] = molecular target: T2, USP38 (UniProt Q8NB14)
T2 sequence (whole entry): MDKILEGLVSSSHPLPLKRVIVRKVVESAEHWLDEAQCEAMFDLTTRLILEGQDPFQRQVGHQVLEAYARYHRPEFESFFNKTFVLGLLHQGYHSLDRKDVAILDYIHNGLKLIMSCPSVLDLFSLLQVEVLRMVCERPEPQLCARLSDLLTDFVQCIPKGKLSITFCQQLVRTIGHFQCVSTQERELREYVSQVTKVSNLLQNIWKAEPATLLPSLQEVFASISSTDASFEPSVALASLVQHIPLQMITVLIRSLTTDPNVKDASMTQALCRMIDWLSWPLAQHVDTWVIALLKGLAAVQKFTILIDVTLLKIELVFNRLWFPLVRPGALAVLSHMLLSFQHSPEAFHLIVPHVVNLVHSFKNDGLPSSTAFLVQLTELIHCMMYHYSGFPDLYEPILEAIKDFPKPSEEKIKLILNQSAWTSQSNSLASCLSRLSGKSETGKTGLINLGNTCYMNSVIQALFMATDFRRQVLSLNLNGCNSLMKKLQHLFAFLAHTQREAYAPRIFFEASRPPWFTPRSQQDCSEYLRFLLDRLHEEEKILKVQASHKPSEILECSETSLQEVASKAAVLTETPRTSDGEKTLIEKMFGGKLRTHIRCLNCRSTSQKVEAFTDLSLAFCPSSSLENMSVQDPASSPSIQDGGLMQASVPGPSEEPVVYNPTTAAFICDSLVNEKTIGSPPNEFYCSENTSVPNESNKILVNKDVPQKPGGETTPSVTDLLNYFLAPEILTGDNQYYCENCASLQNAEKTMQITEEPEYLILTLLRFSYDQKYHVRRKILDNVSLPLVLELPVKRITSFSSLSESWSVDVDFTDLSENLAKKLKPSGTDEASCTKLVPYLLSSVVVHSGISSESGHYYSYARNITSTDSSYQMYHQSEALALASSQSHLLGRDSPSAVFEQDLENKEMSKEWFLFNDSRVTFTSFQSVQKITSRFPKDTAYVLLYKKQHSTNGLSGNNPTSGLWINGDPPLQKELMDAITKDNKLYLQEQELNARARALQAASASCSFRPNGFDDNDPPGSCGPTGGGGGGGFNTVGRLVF
Summary of the method: as §1

[4] = molecular target: T3, USP39 (UniProt Q53GS9)
T3 sequence (whole entry): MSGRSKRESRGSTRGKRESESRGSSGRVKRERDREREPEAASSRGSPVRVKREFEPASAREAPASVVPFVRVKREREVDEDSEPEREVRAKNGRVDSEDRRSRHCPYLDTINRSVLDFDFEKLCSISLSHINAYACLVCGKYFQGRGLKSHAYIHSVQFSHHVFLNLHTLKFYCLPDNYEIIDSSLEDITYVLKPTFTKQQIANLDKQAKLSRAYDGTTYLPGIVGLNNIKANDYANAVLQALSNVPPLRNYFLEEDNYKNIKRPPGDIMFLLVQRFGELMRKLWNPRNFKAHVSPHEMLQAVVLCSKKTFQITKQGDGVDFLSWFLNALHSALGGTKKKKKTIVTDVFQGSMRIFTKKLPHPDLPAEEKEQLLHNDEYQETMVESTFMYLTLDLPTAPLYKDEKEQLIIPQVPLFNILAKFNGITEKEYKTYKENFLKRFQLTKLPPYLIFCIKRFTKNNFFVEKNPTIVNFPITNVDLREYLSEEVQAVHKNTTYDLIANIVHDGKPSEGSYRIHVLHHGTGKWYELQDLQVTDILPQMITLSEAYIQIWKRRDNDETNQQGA
Summary of the method: as §1

[5] = molecular target: T4, USP4 (UniProt Q13107)
T4 sequence (whole entry): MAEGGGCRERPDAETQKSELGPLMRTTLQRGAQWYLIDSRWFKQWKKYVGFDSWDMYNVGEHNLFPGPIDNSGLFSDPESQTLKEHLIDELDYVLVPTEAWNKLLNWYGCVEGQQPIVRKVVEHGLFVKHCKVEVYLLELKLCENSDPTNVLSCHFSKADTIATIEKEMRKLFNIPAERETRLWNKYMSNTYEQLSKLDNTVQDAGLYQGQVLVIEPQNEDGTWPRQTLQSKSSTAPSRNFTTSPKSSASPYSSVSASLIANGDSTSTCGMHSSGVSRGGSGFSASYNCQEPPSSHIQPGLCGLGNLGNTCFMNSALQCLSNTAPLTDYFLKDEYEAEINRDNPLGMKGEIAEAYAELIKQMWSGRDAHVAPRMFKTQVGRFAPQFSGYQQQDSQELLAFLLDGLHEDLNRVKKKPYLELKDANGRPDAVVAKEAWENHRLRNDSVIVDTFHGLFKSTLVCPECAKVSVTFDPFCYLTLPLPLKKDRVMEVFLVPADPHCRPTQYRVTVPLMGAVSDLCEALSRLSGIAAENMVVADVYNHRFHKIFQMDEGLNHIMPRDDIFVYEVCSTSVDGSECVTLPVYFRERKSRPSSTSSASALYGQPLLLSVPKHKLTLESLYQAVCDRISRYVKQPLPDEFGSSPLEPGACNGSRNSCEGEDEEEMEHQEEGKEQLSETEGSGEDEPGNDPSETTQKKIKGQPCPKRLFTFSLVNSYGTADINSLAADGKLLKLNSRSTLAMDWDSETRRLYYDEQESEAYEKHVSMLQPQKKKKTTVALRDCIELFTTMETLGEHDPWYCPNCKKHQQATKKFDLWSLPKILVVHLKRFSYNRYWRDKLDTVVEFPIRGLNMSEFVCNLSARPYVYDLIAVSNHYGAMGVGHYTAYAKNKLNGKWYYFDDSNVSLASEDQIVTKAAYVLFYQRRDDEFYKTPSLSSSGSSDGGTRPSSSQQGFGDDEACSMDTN
Summary of the method: as §1

Measured: log2 ratio of Biotin-Ahx-Ub-VS probe labelling

O=C(CCl)N1CCOC(CCc2ccccc2)C1 (stereo not given)
inactive: [1] -0.338 | [2] 0.0399 | [3] -0.227 | [4] 0.136 | [5] -0.729
